Measured values taken from PubChem BioAssay AID1159580 (chemical genetic matrix, 2015).
Among all 5,500 compounds or so, about 2,000 (36%) were called active. About 18% were inconclusive and are not listed. Rule as the data show it: active = normalized growth mostly below about 0.91 (no sharp cut-off); inconclusive = no clear call, values can overlap the other calls; inactive = mostly above about 0.92. The list shows a part of the results.

Test: chemical genetic growth profiling, strain panel (AID 1159580);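 also: tested at 20 µM; growth read once vehicle control cultures reached saturation at 30 °C; 1 = growth at the plate median or of vehicle wells; lower values mean less growth of the strain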
Conditions: growth OD

Measured: normalized growth

C#C[C@]1(OC(C)=O)CCC2C3CCC4=CC(=O)CC[C@@H]4C3CC[C@@]21C (stereo partly drawn)
active: S. cerevisiae deletion strains, locus YLR418C, strain cdc73, active compounds read low 0.803 | S. cerevisiae deletion strains, locus YNL307C, strain MCK1, active compounds read low 0.889 | S. cerevisiae deletion strains, locus YOR184W, strain ser1, active compounds read low 0.829
inactive: S. cerevisiae deletion strains, locus YKL009W, strain mrt4, active compounds read low 0.968 | S. cerevisiae deletion strains, locus YKL068W, active compounds read low 0.973 | S. cerevisiae deletion strains, locus YKL085W, strain MDH1 (second series), active compounds read low 0.967 | S. cerevisiae deletion strains, locus YKL085W, strain MDH1, active compounds read low 0.967 | S. cerevisiae deletion strains, locus YKL160W, strain elf1, active compounds read low 0.964 | S. cerevisiae deletion strains, locus YKL190W, strain CNB1, active compounds read low 0.977 | S. cerevisiae deletion strains, locus YKR001C, strain vps1, active compounds read low 0.945 | S. cerevisiae deletion strains, locus YKR026C, strain gcn3, active compounds read low 0.984 | S. cerevisiae deletion strains, locus YKR091W, strain srl3, active compounds read low 0.992 | S. cerevisiae deletion strains, locus YLL001W, strain dnm1, active compounds read low 0.988 | S. cerevisiae deletion strains, locus YLL026W, active compounds read low 0.99 | S. cerevisiae deletion strains, locus YLL041C, strain sdh2, active compounds read low 0.976 | S. cerevisiae deletion strains, locus YLR027C, strain aat2, active compounds read low 0.988 | S. cerevisiae deletion strains, locus YLR039C, strain RIC1, active compounds read low 0.892 | S. cerevisiae deletion strains, locus YLR058C, strain SHM2, active compounds read low 0.965 | S. cerevisiae deletion strains, locus YLR102C, strain apc9, active compounds read low 0.975 | S. cerevisiae deletion strains, locus YLR113W, strain HOG1, active compounds read low 0.93 | S. cerevisiae deletion strains, locus YLR221C, strain rsa3, active compounds read low 1.02 | S. cerevisiae deletion strains, locus YLR258W, strain gsy2, active compounds read low 0.965 | S. cerevisiae deletion strains, locus YLR262C, strain YPT6 (second series), active compounds read low 0.991 | S. cerevisiae deletion strains, locus YLR262C, strain YPT6, active compounds read low 0.842 | S. cerevisiae deletion strains, locus YLR268W, strain sec22, active compounds read low 0.926 | S. cerevisiae deletion strains, locus YLR320W, strain mms22, active compounds read low 0.969 | S. cerevisiae deletion strains, locus YLR330W, strain CHS5, active compounds read low 0.978 | S. cerevisiae deletion strains, locus YLR342W, strain FKS1 (second series), active compounds read low 0.956 | S. cerevisiae deletion strains, locus YLR342W, strain FKS1, active compounds read low 0.961 | S. cerevisiae deletion strains, locus YLR357W, strain rsc2, active compounds read low 0.975 | S. cerevisiae deletion strains, locus YLR370C, strain arc18, active compounds read low 0.986 | S. cerevisiae deletion strains, locus YLR371W, strain rom2, active compounds read low 0.983 | S. cerevisiae deletion strains, locus YLR384C, strain iki3, active compounds read low 0.991 | S. cerevisiae deletion strains, locus YML016C, strain PPZ1, active compounds read low 0.963 | S. cerevisiae deletion strains, locus YML032C, strain rad52, active compounds read low 0.957 | S. cerevisiae deletion strains, locus YML120C, strain ndi1, active compounds read low 1.02 | S. cerevisiae deletion strains, locus YML124C, strain tub3, active compounds read low 0.962 | S. cerevisiae deletion strains, locus YMR058W, strain fet3, active compounds read low 1 | S. cerevisiae deletion strains, locus YMR078C, strain ctf18, active compounds read low 0.958 | S. cerevisiae deletion strains, locus YMR125W, strain sto1, active compounds read low 0.978 | S. cerevisiae deletion strains, locus YMR129W, active compounds read low 0.973 | S. cerevisiae deletion strains, locus YMR205C, strain PFK2, active compounds read low 0.984 | S. cerevisiae deletion strains, locus YMR223W, strain ubp8, active compounds read low 0.962 | S. cerevisiae deletion strains, locus YMR231W, strain pep5, active compounds read low 1 | S. cerevisiae deletion strains, locus YMR307W, strain GAS1, active compounds read low 1.08 | S. cerevisiae deletion strains, locus YNL067W, strain RPL9B, active compounds read low 0.984 | S. cerevisiae deletion strains, locus YNL071W, strain lat1, active compounds read low 0.986 | S. cerevisiae deletion strains, locus YNL128W, strain TEP1, active compounds read low 0.977 | S. cerevisiae deletion strains, locus YNL153C, strain GIM3, active compounds read low 0.974 | S. cerevisiae deletion strains, locus YNL183C, strain NPR1, active compounds read low 0.927 | S. cerevisiae deletion strains, locus YNL209W, strain ssb2, active compounds read low 0.983 | S. cerevisiae deletion strains, locus YNL233W, strain BNI4, active compounds read low 0.977 | S. cerevisiae deletion strains, locus YNL248C, strain rpa49, active compounds read low 0.963 | S. cerevisiae deletion strains, locus YNL250W, strain rad50, active compounds read low 0.971 | S. cerevisiae deletion strains, locus YNL271C, strain bni1, active compounds read low 0.961 | S. cerevisiae deletion strains, locus YNL298W, strain CLA4, active compounds read low 0.964 | S. cerevisiae deletion strains, locus YNL322C, strain KRE1 (second series), active compounds read low 0.949 | S. cerevisiae deletion strains, locus YNR049C, strain mso1, active compounds read low 0.994 | S. cerevisiae deletion strains, locus YNR052C, strain pop2, active compounds read low 0.932 | S. cerevisiae deletion strains, locus YOL006C, strain TOP1, active compounds read low 0.867 | S. cerevisiae deletion strains, locus YOL012C, strain htz1 1 | S. cerevisiae deletion strains, locus YOL147C, strain pex11, active compounds read low 0.967 | S. cerevisiae deletion strains, locus YOR001W, strain rrp6, active compounds read low 1.02 | S. cerevisiae deletion strains, locus YOR061W, strain CKA2, active compounds read low 0.942 | S. cerevisiae deletion strains, locus YOR069W, strain VPS5, active compounds read low 0.974 | S. cerevisiae deletion strains, locus YOR070C, strain gyp1, active compounds read low 0.994 | S. cerevisiae deletion strains, locus YOR080W, strain dia2, active compounds read low 0.978 | S. cerevisiae deletion strains, locus YOR083W, strain WHI5, active compounds read low 0.937 | S. cerevisiae deletion strains, locus YOR106W, strain vam3, active compounds read low 0.982 | S. cerevisiae deletion strains, locus YOR136W, strain idh2, active compounds read low 0.992 | S. cerevisiae deletion strains, locus YOR144C, strain elg1, active compounds read low 0.97 | S. cerevisiae deletion strains, locus YOR231W, strain MKK1, active compounds read low 0.956 | S. cerevisiae deletion strains, locus YOR265W, strain rbl2, active compounds read low 0.998 | S. cerevisiae deletion strains, locus YOR270C, strain vph1, active compounds read low 0.996 | S. cerevisiae deletion strains, locus YOR290C, strain snf2, active compounds read low 0.961 | S. cerevisiae deletion strains, locus YOR316C, strain cot1, active compounds read low 0.969 | S. cerevisiae deletion strains, locus YPL051W, strain arl3, active compounds read low 0.98 | S. cerevisiae deletion strains, locus YPL078C, strain atp4, active compounds read low 0.968 | S. cerevisiae deletion strains, locus YPL106C, strain sse1, active compounds read low 0.939 | S. cerevisiae deletion strains, locus YPL240C, strain hsp82, active compounds read low 0.989 | S. cerevisiae deletion strains, locus YPL241C, strain CIN2, active compounds read low 0.975 | S. cerevisiae deletion strains, locus YPL256C, strain CLN2, active compounds read low 0.88 | S. cerevisiae deletion strains, locus YPR119W, strain clb2, active compounds read low 0.972 | S. cerevisiae deletion strains, locus YPR141C, strain kar3, active compounds read low 0.946 | S. cerevisiae deletion strains, locus YPR163C, strain tif3, active compounds read low 0.966 | S. cerevisiae deletion strains, locus YPR167C, strain met16, active compounds read low 0.958 | S. cerevisiae deletion strains, strain wtn01, active compounds read low 0.936 | S. cerevisiae strains, strain wild type, active compounds read low 0.953
